High-throughput results as filed in PubChem BioAssay.
RE007 growth inh = less growth of the S. pombe RE007 Vpr strain. S. pombe RE007 Vpr strain, BacTiter-Glo ATP luminescence, 24 h. Potency, µM (highest dose often 92.2 µM), usual class: inhibitors. 360,000 compounds, 0.21% hits. AID 651644; active = well fitted falling curve with a large enough effect; inconclusive = small, poorly fitted or top-dose-only effect; inactive = no such curve, though single readings can be large or run the other way; note: nearly all actives have a fitted effect of over 50% in size
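Fission yeast strain RE007, carrying one chromosomally integrated HIV-1 vpr copy, was seeded at OD 0.01 in PMG+AL medium with 23 nL pinned compound. After 24 h at 30 °C and 99% humidity, viability was read by BacTiter-Glo luminescence.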
Shiga toxin inh = inhibitors of Shiga toxin in Vero cells; Vero cells, Shiga toxin protein synthesis inhibition reporter; 290,000 compounds, 9.2% hits; AID 2315; inhibition, % at 38.7 µM; in the data active = inhibition mostly above about 28%, no sharp cut-off; inactive = mostly below about 43%
Giardia FBPA inh = inhibitors of Giardia lamblia fructose-1,6-bisphosphate aldolase. A8B2U2. purified Giardia FBPA. Potency, µM (highest dose often 59.6 µM), most hits filed as inhibitors. 290,000 compounds, 0.71% hits. AID 2451; note: nearly all actives have a fitted effect of over 55% in size
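40 nM FBPA preincubated 10 min at RT with compound (up to 57.5 uM final), then substrate plus GAPDH/TPI/NAD/arsenate coupling and diaphorase/resazurin added. Fluorescence read after 20 min at RT, 525/598 nm.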
Tb PYK inh = inhibitors of Trypanosoma brucei pyruvate kinase | Q57TT1 | TbPYK enzyme, Kinase-Glo Plus ATP luminescence, 45 min | Potency, µM (highest dose often 76.8 µM), hits mostly inhibitors | 410,000 compounds, 0.12% hits | AID 624173; note: nearly all actives have a fitted effect of over 50% in size
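TbPYK + substrate in 50 mM TEA pH 7.2, 100 mM KCl, 10 mM MgCl2, 0.05% BSA, 0.01% Tween-20; cpd pinned; ADP 130 uM final; 45 min RT; Kinase-Glo Plus 10 min; luminescence endpoint.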
Cycloheximide cs = counter-screen for Shiga toxin inhibitors: cycloheximide protein synthesis inhibition; max response, %; 300,000 compounds, 12% hits; cell reporter, cycloheximide protein synthesis inhibition counterscreen; in the data active = max response mostly above about 13%, no sharp cut-off; inactive = mostly below about 14%; note: read at 38.3 µM for the half of the compounds with a filed dose
LmPK inhibitor = LmPK (Leishmania mexicana) enzyme inhibition; AID 1721; purified LmPK, Kinase-Glo ATP luminescence, 1 h; Q27686; 290,000 compounds, 0.37% hits; Potency, µM (doses to about 57.5 µM), hits mostly inhibitors
Target sequence (Q27686 whole entry, looked up): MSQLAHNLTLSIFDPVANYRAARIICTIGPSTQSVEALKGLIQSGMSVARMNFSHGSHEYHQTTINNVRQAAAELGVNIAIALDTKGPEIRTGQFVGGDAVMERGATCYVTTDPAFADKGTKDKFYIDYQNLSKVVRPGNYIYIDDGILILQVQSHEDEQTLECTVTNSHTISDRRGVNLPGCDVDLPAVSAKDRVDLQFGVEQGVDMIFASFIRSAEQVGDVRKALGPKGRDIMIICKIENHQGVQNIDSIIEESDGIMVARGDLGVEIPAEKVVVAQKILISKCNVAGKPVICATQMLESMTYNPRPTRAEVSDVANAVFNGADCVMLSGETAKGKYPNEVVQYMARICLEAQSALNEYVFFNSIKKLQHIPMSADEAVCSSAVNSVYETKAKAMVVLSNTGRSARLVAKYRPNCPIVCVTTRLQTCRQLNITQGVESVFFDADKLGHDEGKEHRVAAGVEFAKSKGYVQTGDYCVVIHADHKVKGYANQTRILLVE
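Kinase-Glo luminescence read after 1 h RT reaction of 0.1 nM LmPK with 0.5 mM PEP and 0.1 mM ADP. Activity scaled between uninhibited and enzyme-free controls.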
Numbers stand for hits; [ ] = dose if it differs, or a comment. The full list was thinned out, with hits kept by preference. Unless noted, calls come from the whole dose curve; as a rule, active = well fitted curve in the direction sought with a large enough effect; inconclusive = small, poorly fitted or top-dose-only effect, or another doubt; inactive = no such curve, though single readings can be large; an effect the other way counts as inactive or inconclusive.

Results for Cc1cc(N2CCC(C)CC2)n2ncc(-c3ccccc3)c2n1 ?
RE007 growth inh: inactive; Shiga toxin inh: 132; Giardia FBPA inh: inactive; Tb PYK inh: inactive; Cycloheximide cs: 44; LmPK inhibitor: inactive

How did O=C(Nc1ccc(NC(=O)C2CCCCC2)nc1)c1cccs1 do in these assays?
RE007 growth inh: inactive; Shiga toxin inh: 65; Giardia FBPA inh: inactive; Tb PYK inh: inactive; Cycloheximide cs: 35; LmPK inhibitor: inactive

What do the screens show for `CC(=O)c1ccc(NC(=O)CSc2nnc(-c3ccco3)o2)cc1`?
RE007 growth inh: inactive; Shiga toxin inh: inactive; Tb PYK inh: inactive; Cycloheximide cs: 17; LmPK inhibitor: inactive

How did S=c1[nH]ncn1/N=C/c1cccc(Oc2ccccc2)c1 do in these assays?
RE007 growth inh: inactive; Shiga toxin inh: inactive; Giardia FBPA inh: inactive; Tb PYK inh: inconclusive; Cycloheximide cs: inactive; LmPK inhibitor: 10µM

What do the screens show for `S=C(Nc1ccc(Nc2ccccc2)cc1)NC1CCCCCC1`?
RE007 growth inh: inactive; Shiga toxin inh: inactive; Giardia FBPA inh: inactive; Tb PYK inh: inactive; Cycloheximide cs: inactive; LmPK inhibitor: inactive

How did O=C1C=C(Nc2ccccc2)c2ccccc2C1=O do in these assays?
RE007 growth inh: inconclusive; Shiga toxin inh: inactive; Giardia FBPA inh: inconclusive; Tb PYK inh: inactive; Cycloheximide cs: inactive; LmPK inhibitor: inactive

Results for CC(C)[C@H](NC(=O)[C@H](CC(=O)O)NC(=O)[C@H](Cc1ccccc1)NC(=O)[C@@H](C)NC(=O)[C@@H](N)Cc1ccc(O)cc1)C(=O)N[C@H](C(=O)NCC(N)=O)C(C)C ?
Shiga toxin inh: inactive; Giardia FBPA inh: inactive; Cycloheximide cs: inactive

What do the screens show for `CCN(CC)c1ccc(NC(=O)c2c(OC)cccc2OC)c(C)c1`?
RE007 growth inh: inactive; Shiga toxin inh: inactive; Giardia FBPA inh: inactive; Tb PYK inh: inactive; Cycloheximide cs: inactive; LmPK inhibitor: inactive

What do the screens show for `N#C/C(=C/c1cccc([N+](=O)[O-])c1)C(=O)Nc1ccccc1O`?
RE007 growth inh: inactive; Shiga toxin inh: inactive; Giardia FBPA inh: inactive; Tb PYK inh: inactive; Cycloheximide cs: 13; LmPK inhibitor: inactive

How did Cc1cc2c(nc1C)CCCCN2C[C@H](C)O/N=C\[C@@H](C)[C@H](OCc1ccccc1)C(C)C do in these assays?
Giardia FBPA inh: inactive[12.9 µM]

How did O=C(Nc1nc2ccccc2[nH]1)c1ccc(F)cc1 do in these assays?
RE007 growth inh: inactive; Shiga toxin inh: inactive; Giardia FBPA inh: inactive; Tb PYK inh: inactive; Cycloheximide cs: 20; LmPK inhibitor: 13µM

How did CCOC(=O)c1sc(NC(=O)C2c3ccccc3Oc3ccccc32)c(C(=O)OCC)c1C do in these assays?
Tb PYK inh: inactive

How did CCOc1ccccc1NC(=O)Cn1c(=O)n(-c2ccc(F)cc2)c(=O)c2sc3ccccc3c21 do in these assays?
Tb PYK inh: inactive

How did Cc1occc1C(=O)N/N=C/c1ccc(Cl)c([N+](=O)[O-])c1 do in these assays?
RE007 growth inh: inactive; Shiga toxin inh: 56; Giardia FBPA inh: inactive; Tb PYK inh: inactive; Cycloheximide cs: 37; LmPK inhibitor: inactive

Results for Cc1cccc(C)c1OC(=O)CSc1nnc(-c2ccc3c(c2)OCO3)o1 ?
Tb PYK inh: inactive

Results for Cc1ccc(OCC(=O)NS(=O)(=O)c2ccc(Cl)cc2)cc1 ?
RE007 growth inh: inactive; Shiga toxin inh: inactive; Tb PYK inh: inactive; Cycloheximide cs: inactive; LmPK inhibitor: inactive

Results for COc1ccc(/C=N/NC(=O)c2ccc(Br)o2)cc1Cn1cc([N+](=O)[O-])cn1 ?
RE007 growth inh: inactive; Shiga toxin inh: 77; Giardia FBPA inh: inactive; Tb PYK inh: inactive; Cycloheximide cs: 39; LmPK inhibitor: inactive

Results for CN1C(=O)/C(=C/C=C2\SCCN2C)N(C)C1=S ?
RE007 growth inh: inactive; Shiga toxin inh: 121; Giardia FBPA inh: inactive; Tb PYK inh: inactive; Cycloheximide cs: 49; LmPK inhibitor: inactive

Results for Cc1ccc(-c2nc(C=Nc3ccccc3)c(O)o2)cc1 ?
RE007 growth inh: inactive; Shiga toxin inh: 84.7; Giardia FBPA inh: inactive; Tb PYK inh: inactive; Cycloheximide cs: 51.4; LmPK inhibitor: inactive

Results for Cc1nc2cc(-c3ccccc3)[nH]n2c(=O)c1C ?
RE007 growth inh: inactive; Shiga toxin inh: 63; Giardia FBPA inh: inactive; Tb PYK inh: inactive; Cycloheximide cs: 34; LmPK inhibitor: inactive

What do the screens show for `CCN(CC)c1ccc(NC(=O)c2cc3ccccc3o2)c(C)c1`?
RE007 growth inh: inactive; Shiga toxin inh: 59; Giardia FBPA inh: inactive; Tb PYK inh: inactive; Cycloheximide cs: 26; LmPK inhibitor: inactive

What do the screens show for `COc1ccc(NC(=O)c2ccco2)cc1NC(=O)c1cc2ccccc2o1`?
RE007 growth inh: inactive; Shiga toxin inh: inactive; Giardia FBPA inh: inactive; Tb PYK inh: inactive; Cycloheximide cs: inactive; LmPK inhibitor: inactive

How did O=C(NCc1ccncc1)Nc1ccc(F)cc1 do in these assays?
RE007 growth inh: inactive; Shiga toxin inh: inactive; Giardia FBPA inh: inactive; Tb PYK inh: inactive; Cycloheximide cs: inactive; LmPK inhibitor: inactive

What do the screens show for `Oc1c(C(c2ccccc2F)N2CCCCC2)sc2nc(-c3ccco3)nn12` (stereo not given)?
Tb PYK inh: inactive

How did O=C(OC1CCCCC1)c1cc2ccccc2oc1=O do in these assays?
RE007 growth inh: inactive; Shiga toxin inh: 79.2; Giardia FBPA inh: inactive; Tb PYK inh: inactive; Cycloheximide cs: 42.7; LmPK inhibitor: inactive

How did COc1ccc(-c2noc(-c3ccoc3C)n2)cc1 do in these assays?
RE007 growth inh: inactive; Shiga toxin inh: 56; Giardia FBPA inh: inactive; Tb PYK inh: inactive; Cycloheximide cs: 59; LmPK inhibitor: inconclusive

Results for CC(=O)Nc1ccccc1-c1ccccc1[N+](=O)[O-] ?
RE007 growth inh: inactive; Tb PYK inh: inactive

Results for Cc1cc(NC(=O)c2ccco2)ncc1NC(=O)Cc1ccccc1 ?
RE007 growth inh: inactive; Shiga toxin inh: inactive; Giardia FBPA inh: inactive; Tb PYK inh: inactive; Cycloheximide cs: 19; LmPK inhibitor: inactive

Results for O=C(Nc1ccc(F)cc1)c1nsc(Cl)c1Cl ?
RE007 growth inh: inactive; Shiga toxin inh: 68; Giardia FBPA inh: inactive; Tb PYK inh: inactive; Cycloheximide cs: 29; LmPK inhibitor: inconclusive

How did O=c1c2[nH]c3ccccc3c2ncn1CCC1=CCCCC1 do in these assays?
RE007 growth inh: inactive; Shiga toxin inh: inactive; Giardia FBPA inh: inactive; Tb PYK inh: inactive; Cycloheximide cs: inactive; LmPK inhibitor: inactive

Results for Cc1ccc(C(=O)Nc2ccccc2OC(F)F)cc1 ?
RE007 growth inh: inactive; Shiga toxin inh: 44.8; Giardia FBPA inh: inactive; Tb PYK inh: inactive; Cycloheximide cs: 37.1; LmPK inhibitor: inactive

How did C#CCNC(=O)C1=C[C@H](c2ccc(Br)cc2)C[C@H](OCCCCO)O1 do in these assays?
RE007 growth inh: inactive; Shiga toxin inh: 30.9; Giardia FBPA inh: inactive; Tb PYK inh: inactive; Cycloheximide cs: 12.1; LmPK inhibitor: inactive

Results for NC(=O)c1ccc[n+]([C@@H]2OC(COP(=O)([O-])OP(=O)(O)OCC3OC(n4cnc5c(N)ncnc54)C(OP(=O)(O)O)C3O)C(O)C2O)c1 (stereo not given in full) ?
Giardia FBPA inh: inactive

Results for O=c1c2ccccc2ncn1-c1ccc2c(c1)OCCO2 ?
RE007 growth inh: inactive; Shiga toxin inh: 65; Giardia FBPA inh: inactive; Tb PYK inh: inactive; Cycloheximide cs: 32; LmPK inhibitor: inactive
